# Sampled rows, rich in hits. Any-hit rate of the full collection: about 3.3%.
# PI5P4K alpha inh: qHTS for Inhibitors of phosphatidylinositol 5-phosphate 4-kinase (PI5P4K); PI5P4Kalpha enzyme, ADP-Glo luminescence, 60 min; active compounds read low; max response, %; 330,000 compounds, 1.2% hits; AID 652105, 2013; active = max response of -50% or lower; inconclusive = between -30% and -50%; inactive = -30% or higher; also: value at the top dose of about 77 µM; % is scaled to controls: 0 for no effect and ±100 for the full control effect
# Target sequence (P48426 whole entry, looked up): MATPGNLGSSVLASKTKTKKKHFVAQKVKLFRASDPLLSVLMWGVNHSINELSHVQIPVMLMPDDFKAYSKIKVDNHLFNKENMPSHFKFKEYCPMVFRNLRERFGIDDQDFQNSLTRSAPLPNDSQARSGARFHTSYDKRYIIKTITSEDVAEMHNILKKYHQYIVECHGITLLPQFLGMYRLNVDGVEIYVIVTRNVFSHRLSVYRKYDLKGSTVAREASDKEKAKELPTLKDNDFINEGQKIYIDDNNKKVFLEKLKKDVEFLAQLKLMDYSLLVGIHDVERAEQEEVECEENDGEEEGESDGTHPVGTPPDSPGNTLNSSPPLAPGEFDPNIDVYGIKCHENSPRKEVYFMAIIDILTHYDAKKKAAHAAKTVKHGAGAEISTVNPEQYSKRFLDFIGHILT
#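 Compounds were pin-transferred onto PI5P4Kalpha and substrate in HEPES pH 7.4 buffer with EGTA, CHAPS and 5% DMSO. ATP (5 microM final) started the reaction, which ran 60 minutes at room temperature before ADP-Glo detection.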
# LDHA inh: qHTS assay for inhibitors of human lactate dehydrogenase. L-lactate dehydrogenase A chain (Homo sapiens), P00338. purified LDHA, NADH/diaphorase-resazurin fluorescence; active compounds read low. activity change, % (values are at about 110 or 230 µM). 480,000 compounds, 0.15% hits. AID 1347041, 2019; in the data active = activity change below about -30%; inconclusive = mostly about -25% to -30%;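 also: plate controls were DMSO wells for no effect and wells without enzyme for full effect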
#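 Remaining NADH was detected by diaphorase (0.133 mg/mL) converting 37 µM resazurin to fluorescent resorufin, read at 0 and 20 minutes. The preceding 5-minute room-temperature reaction used 2 nM LDHA, 0.2 mM sodium pyruvate and 0.06 mM NADH at pH 7.4.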
# PI4K2A inh: qHTS for small molecular inhibitors of PI4K2A | Phosphatidylinositol 4-kinase type 2-alpha (Homo sapiens), Q9BTU6 | activity change, negative = inhibition, % at 76.9 µM | purified PI4K2A, ADP-Glo luminescence, 1 h; active compounds read low | 420,000 compounds, 0.13% hits; in the data active = activity change below about -50%; inconclusive = mostly about -30% to -49%;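 also: -100% = wells without enzyme as full effect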
#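 ADP-Glo luminescence measured ADP generated by PI4K2A enzyme (4 ug/mL before mixing) with 1.2 mM PI substrate (pre-mix) and 300 microM ATP (pre-mix). Tris pH7.5 buffer with MgCl2, Triton X-100; 1 h reaction at ambient temperature.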
# DRD3 antagonist: qHTS of D3 Dopamine Receptor Antagonist: qHTS; max response, negative = inhibition, %; D3R cells, DiscoveRx beta-arrestin luminescence, antagonist mode; active compounds read low; 360,000 compounds, 2.5% hits; in the data active = max response below about -50%; inconclusive = no clear call, values can overlap the other calls; also: % is scaled to controls: 0 for no effect and ±100 for the full control effect
#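 Cells expressing the human receptor were seeded at 1500 cells/well, incubated overnight at 37 degrees C in 5% CO2, then exposed to library compounds with dopamine controls for 90 minutes at 37 degrees C before luminescent detection.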
# D3 ag: qHTS of D3 Dopamine Receptor Agonist: qHTS; D3R DiscoveRx beta-arrestin cells, luminescence, 90 min; max activation, %; 410,000 compounds, 0.58% hits; in the data active = max activation above about 30%; also: 0% is about no effect
#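 Agonist mode: compounds and dopamine controls were applied to plated cells for 90 min at 37 degrees C after an overnight attachment at 1500 cells/well. Luminescent read-out followed 30 - 60 minutes at room temperature with DiscoveRx detection reagent.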
# The depositor's hits bear a star; ? = inconclusive; / = no result shown.
SMILES,PI5P4K alpha inh,LDHA inh,PI4K2A inh,DRD3 antagonist,D3 ag
COc1ccc(NC(=O)c2nc(S(=O)(=O)Cc3cccc(C)c3)ncc2Cl)c(OC)c1,3,0,1,-116*,-9
O=C(CCN1CCN(c2ccccc2)CC1)NNC(=O)Cc1ccccc1Cl,4,-2,1,?,6
COC(=O)N/N=C/c1ccc([N+](=O)[O-])s1,1,9,-4,?,-3
COC(=O)c1ccc(CSc2nc3sc(C(=O)O)c(C)c3c(=O)[nH]2)cc1,-24,-6,-1,-11,6
COc1ccc(C2=NOC(C)(c3nnc(-c4ccncc4)o3)C2)cc1 (configuration not stated),5,-7,-60*,0,23
S=c1[nH]nc(-c2cc(-c3ccco3)[nH]n2)n1-c1ccccc1Cl,-57*,-5,-4,-52*,-4
COc1ccc(C(=O)Oc2c(CN3CCOCC3)cc(Cl)c3cccnc23)cc1,0,13,0,-4,-14
Cc1c(CC(=O)O)c(=O)oc2cc3occ(-c4ccc(F)cc4)c3cc12,12,-42*,7,-13,-1
COc1ccc(N2C(=O)C3ON(C4SC(=S)N(C)C4(C)C)C(c4ccc([N+](=O)[O-])cc4)C3C2=O)cc1 (configuration not stated),0,-3,0,-65*,-8
O=C(O)Cc1ccc(N=Nc2c(O)c(C(=O)O)cc3ccccc23)cc1,-73*,8,-6,0,2
CC(C)Cc1ccc(C(=O)C2CCNCC2)cc1,/,-5,/,/,/
O=C(O)c1cccc(NC(=S)N/N=C/c2ccccc2OCc2cccc(Br)c2)c1,?,-9,-7,34,0
CN(C)C/C=C/C(=O)Nc1cccc(-c2c[nH]c3ncnc(Oc4ccc(NC(=O)CC(=O)Nc5ccc(F)cc5)cc4F)c23)c1,-50*,-3,-4,17,-34
CC(=O)c1ccc(OCCCN2CCCCC2)cc1,0,-32*,1,-72*,-5
O=c1c2c3c(sc2n(CCN2CCCC2)c(=O)n1Cc1ccco1)CCCCC3,5,3,-5,-64*,-10
CCOC(=O)/C=C(\C)Sc1cc(O)c2ccccc2c1O,?,17,?,-55*,-16
CCN1CCN(CCCNC(=O)Cn2nc(C)n3nc(-c4ccccc4)cc3c2=O)CC1,1,-4,-1,-5,-1
O=C(CSC(=S)N1CCCCC1)Nc1nc(-c2ccccc2)c(-c2ccccc2)o1,/,-1,1,-52*,-40
Cc1ccc(C)c(NC(=S)Nc2cccc3cnccc23)c1,-2,45,-55*,-21,-13
Nc1nc(NCc2ccco2)nc(N2CCN(Cc3ccccc3)CC2)c1[N+](=O)[O-],-3,-5,2,-79*,-14
CN(C)CCNc1nc2c(c(=O)[nH]c(=O)n2C)n1CCCc1ccccc1,-8,-1,1,-76*,5
O=C1C2CCCCN2C(=O)N1CCCCN1CCN(c2ccc(F)cc2)CC1 (configuration not stated),-2,0,0,-92*,-12
CC(C(=O)N1CCc2ccccc2C1)N(C)CC(=O)Nc1ccccc1C(F)(F)F (configuration not stated),/,7,/,/,/
COc1cccc(-c2cc(NC=O)c3ncc(-c4ccc(OC)c(OC)c4)n3c2)c1,-54*,-6,-1,54,1
CCc1ccc(/C(C)=N/NC(=O)CNC(=O)/C=C/c2ccccc2OC)cc1,-7,-10,-3,-6,-13
SMILES,PI5P4K alpha inh,LDHA inh,PI4K2A inh,DRD3 antagonist,D3 ag
COc1cccc(C(=O)Nc2cc(C(C)(C)C)on2)c1,/,0,/,/,/
CCOc1cc(CN2CCN(c3cccc(C(F)(F)F)c3)CC2)ccc1OC,/,-13,0,-89*,-23
Cc1nn(-c2ccc(F)cc2)c(Cl)c1/C=N/NC(=O)c1cccs1,-6,-6,5,-22,-7
O=c1cc(-c2ccccc2)oc2cc(O)c(O)c(O)c12,-74*,20,-4,21,9
CC(C)c1ccc(NC(=O)CN2CCN(c3ccccn3)CC2)cc1,0,-4,5,-13,9
COc1ccc(S(=O)(=O)N2CCCCC2c2cc(C(=O)N3CCOCC3)no2)cc1 (configuration not stated),1,-2,5,-96*,-7
Cc1nn(CCC(=O)NNC(=O)NCc2ccccc2)c(C)c1[N+](=O)[O-],/,/,1,/,/
COC(=O)CNCC(=O)OC,/,7,/,/,/
O=C1C=C(Nc2ccccc2O)c2ccccc2C1=O,-17,33,?,-26,-6
COCCn1cnc2c1c(=O)n(CC(=O)Nc1ccc(F)cc1F)c(=O)n2Cc1ccccc1,/,6,/,/,/
O=C(NCc1ccccc1)OC1CC2CC1[C@H]1CCCCN1C2 (some centres not stated),/,/,-6,/,/
CCN1CCN(CCOc2cccc(Cl)c2Cl)CC1,-2,-36*,3,?,67*
CC1CN(CCCCOc2ccc3ccccc3c2)CC(C)O1 (configuration not stated),1,-16,-8,?,-21
COc1ccc(C(=O)c2sc3nc(C)cc(-c4cccs4)c3c2N)cc1OC,3,-4,5,11,52*
CC1([N+](=O)[O-])COC2(CCCCC2)OC1,3,-12,-9,-50*,83*
COC(=O)NNC(=S)Nc1cc(OC)ccc1OC,/,1,0,-141*,-4
COc1ccccc1NC(=O)CSc1nnc(C)n2c1cc1oc(C)cc12,/,0,/,/,/
C/C=C\C=C/C(=O)Nc1cccc(C2=NOC3(C2)C[C@@H](C(N)=O)N(C(=O)/C=C/C=C\C)C3)c1 (some centres not stated),-94*,8,?,-20,1
COc1ccc(C2=CC(=O)N(Nc3ccccc3)C2=O)cc1,-2,-17,10,-62*,-13
Nc1nc(Nc2cccc(Cl)c2)sc1C(=O)c1cccc(Br)c1,/,-2,/,/,/

# High-throughput results deposited in PubChem by National Center for Advancing Translational Sciences (NCATS).
